Measurements as given in the supplement of paper PMC12645437, “Orthogonal IMiD-Degron Pairs Induce Selective Protein Degradation in Cells” (ACS Chemical Biology, 2025).
Over roughly 8,300 sequences, “log2 fold change of degron read counts, EGFP-low vs EGFP+ sorted cells (limma voom), compound-induced degradation” has its median near -1.1; the highest 2% begin near 3.2. What follows is part of a selection rich in the highest values, with near analogues and random picks from the rest.

T1: CRBN, Q96SW2
T1 chain: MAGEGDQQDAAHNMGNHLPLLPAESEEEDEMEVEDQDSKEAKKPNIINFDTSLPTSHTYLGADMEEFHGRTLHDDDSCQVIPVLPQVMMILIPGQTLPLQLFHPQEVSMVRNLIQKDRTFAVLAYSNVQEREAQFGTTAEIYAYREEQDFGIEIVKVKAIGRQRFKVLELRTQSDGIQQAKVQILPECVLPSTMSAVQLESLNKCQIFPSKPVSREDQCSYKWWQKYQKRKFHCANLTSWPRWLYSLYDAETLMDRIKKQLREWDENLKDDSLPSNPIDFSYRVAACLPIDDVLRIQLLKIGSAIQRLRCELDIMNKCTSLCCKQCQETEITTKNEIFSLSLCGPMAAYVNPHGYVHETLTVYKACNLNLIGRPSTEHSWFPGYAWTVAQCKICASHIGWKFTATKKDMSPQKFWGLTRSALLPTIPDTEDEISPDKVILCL

B1: 46F_47L_49P_50V_52G_53A_54H_55F_67L_, Q9UKT9 (peptide)
chain: FLCPVCGAHFTQKGNLLRHIKL
B2: 46L_47V_49E_50I_52G_53F_54P_55C_67L_, Q9UKT9 (peptide)
chain: LVCEICGFPCTQKGNLLRHIKL
B3: 46F_47V_49P_50I_52G_53R_54I_55F_67L_, Q9UKT9 (peptide)
chain: FVCPICGRIFTQKGNLLRHIKL
B4: 46F_47Q_49P_50I_52G_53H_54T_55F_67L_, Q9UKT9 (peptide)
chain: FQCPICGHTFTQKGNLLRHIKL
B5: 46F_47R_49E_50V_52G_53A_54N_55F_67L_, Q9UKT9 (peptide)
chain: FRCEVCGANFTQKGNLLRHIKL
B6: 46F_47H_49P_50V_52G_53A_54D_55F_67L_, Q9UKT9 (peptide)
chain: FHCPVCGADFTQKGNLLRHIKL
B7: 46F_47V_49P_50I_52G_53R_54N_55F_67L_, Q9UKT9 (peptide)
chain: FVCPICGRNFTQKGNLLRHIKL
B8: 46F_47D_49N_50I_52G_53A_54G_55F_67L_, Q9UKT9 (peptide)
chain: FDCNICGAGFTQKGNLLRHIKL
B9: 46F_47G_49N_50Q_52G_53R_54Q_55F_67L_, Q9UKT9 (peptide)
chain: FGCNQCGRQFTQKGNLLRHIKL
B10: 46F_47E_49N_50Q_52G_53A_54Q_55F_67L_, Q9UKT9 (peptide)
chain: FECNQCGAQFTQKGNLLRHIKL
B11: 46F_47T_49E_50V_52G_53A_54V_55F_67L_, Q9UKT9 (peptide)
chain: FTCEVCGAVFTQKGNLLRHIKL
B12: 46F_47L_49E_50V_52G_53A_54V_55F_67L_, Q9UKT9 (peptide)
chain: FLCEVCGAVFTQKGNLLRHIKL
B13: 46F_47S_49E_50V_52G_53A_54V_55F_67L_, Q9UKT9 (peptide)
chain: FSCEVCGAVFTQKGNLLRHIKL
B14: 46F_47K_49E_50V_52G_53A_54V_55F_67L_, Q9UKT9 (peptide)
chain: FKCEVCGAVFTQKGNLLRHIKL
B15: 46F_47H_49E_50V_52G_53A_54V_55F_67L_, Q9UKT9 (peptide)
chain: FHCEVCGAVFTQKGNLLRHIKL
B16: 46F_47W_49E_50V_52G_53A_54V_55F_67L_, Q9UKT9 (peptide)
chain: FWCEVCGAVFTQKGNLLRHIKL
B17: 46F_47D_49E_50V_52G_53A_54V_55F_67L_, Q9UKT9 (peptide)
chain: FDCEVCGAVFTQKGNLLRHIKL
B18: 46F_47C_49E_50V_52G_53A_54V_55F_67L_, Q9UKT9 (peptide)
chain: FCCEVCGAVFTQKGNLLRHIKL
B19: 46F_47Q_49E_50V_52G_53A_54V_55F_67L_, Q9UKT9 (peptide)
chain: FQCEVCGAVFTQKGNLLRHIKL
B20: 46F_47V_49E_50V_52G_53A_54V_55F_67L_, Q9UKT9 (peptide)
chain: FVCEVCGAVFTQKGNLLRHIKL
B21: 46F_47A_49E_50V_52G_53A_54V_55F_67L_, Q9UKT9 (peptide)
chain: FACEVCGAVFTQKGNLLRHIKL
B22: 46F_47F_49E_50V_52G_53A_54V_55F_67L_, Q9UKT9 (peptide)
chain: FFCEVCGAVFTQKGNLLRHIKL

Target: T1, CRBN, Q96SW2
Experiment: log2 fold change of degron read counts, EGFP-low vs EGFP+ sorted cells (limma voom), compound-induced degradation; higher = more compound-induced degradation of the degron-EGFP fusion; degrons are variants of IKZF1/3 zinc finger 2; compound dose not given here
Details: Jurkat, 18 h
[1] = compound: compound 19 (5-tert-butyl-thalidomide)
[2] = compound: compound 22 (5-morpholino-thalidomide)
[3] = compound: compound 33 (diphenyl IMiD analogue)
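Also: pooled lentiviral library of zinc finger degron-EGFP fusions in mCherry-positive Jurkat cells, FACS-sorted after compound exposure, with degron abundance counted by next-generation sequencing.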

| Sequence | log2 fold change of degron read counts [1] | log2 fold change of degron read counts [2] | log2 fold change of degron read counts [3] | log2 fold change of degron read counts (compound: thalidomide) |
| --- | --- | --- | --- | --- |
| B1 | -0.298 | -0.793 | 1.34 | 0.943 |
| B2 | -1.74 | -0.966 | -1.5 | -0.424 |
| B3 | -1.17 | -0.629 | 1.04 | 1.32 |
| B4 | -2.53 | -2.01 | -1.64 | 0.116 |
| B5 | -1.19 | -1.18 | 1.07 | 0.852 |
| B6 | -0.685 | -1.25 | 0.492 | -1.46 |
| B7 | -1.5 | 0.0165 | -0.308 | 1.47 |
| B8 | -0.56 | -1.59 | -0.734 | -0.131 |
| B9 | -1.78 | -3.61 | -1.87 | -1.99 |
| B10 | -3.22 | -3.17 | -2.23 | -1.78 |
| B11 | -0.209 | 1.43 | 1.81 | 2.36 |
| B12 | -1.19 | -1.32 | 0.896 | 1.47 |
| B13 | 2.19 | 1.99 | 2.31 | 0.741 |
| B14 | -2.3 | -3.46 | -2.84 | -1.47 |
| B15 | 0.991 | 1.24 | 1.22 | -0.292 |
| B16 | 2.83 | 3.43 | 2.51 | 0.594 |
| B17 | -0.0916 | -0.965 | 0.432 | 0.0687 |
| B18 | 1.18 | 1.8 | 2.68 | 1.79 |
| B19 | -0.43 | 2.76 | 2.39 | 3.71 |
| B20 | -0.567 | 1.18 | 2.1 | 2.01 |
| B21 | 3.24 | 2.04 | 1.3 | 0.155 |
| B22 | 2.87 | 3.44 | 1.92 | 1.04 |
